DRD3 agonist = activates the human D3 dopamine receptor | P35462 | 410,000 compounds, 0.58% hits | AID 652048 | D3R DiscoveRx beta-arrestin cells, luminescence, 90 min | max activation, %; in the data active means max activation above about 30%; further: 0% is about no effect
Target sequence (P35462 whole entry, looked up): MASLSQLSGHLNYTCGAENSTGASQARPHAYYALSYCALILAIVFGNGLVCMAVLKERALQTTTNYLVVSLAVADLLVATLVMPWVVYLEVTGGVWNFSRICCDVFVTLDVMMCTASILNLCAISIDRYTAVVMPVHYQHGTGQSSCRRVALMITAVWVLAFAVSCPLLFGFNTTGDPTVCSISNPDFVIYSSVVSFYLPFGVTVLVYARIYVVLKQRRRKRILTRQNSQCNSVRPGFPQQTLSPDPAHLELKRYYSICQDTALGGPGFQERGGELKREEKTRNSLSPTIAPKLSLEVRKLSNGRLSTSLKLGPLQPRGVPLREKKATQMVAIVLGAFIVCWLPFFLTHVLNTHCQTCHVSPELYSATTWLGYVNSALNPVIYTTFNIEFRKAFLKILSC
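Cells at 1500/well, incubated overnight, then treated with pinned compounds (dopamine as control) for 90 min at 37 degrees C. DiscoveRx reagent added for 30 - 60 minutes at room temperature; luminescence read.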
GLP1R cytotox = cytotoxic in the GLP-1 receptor inverse agonist counter-screen; 410,000 compounds, 0.13% hits; Potency, µM (doses to about 38.3 µM), inactives show at the top dose activity change, negative = inhibition, actives largely listed as inhibitors; HEK293 cAMP-luciferase reporter cells, luminescence, 24 h; AID 624418;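 further: loss of luciferase light is scored as toxicity; potency means the concentration at half of the fitted maximal effect; on the % scale 0 is the no-effect control and ±100 the full control effect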
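Quantitative HTS format, 1536 wells, 200 cells/uL seeded. Compounds: 23 nL, 24 h, 37 °C. Detection: luciferase reagent, luminescence at 12 min RT; decreased signal taken as cytotoxic.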
DRD3 antagonist = antagonists of human D3 dopamine receptor; 360,000 compounds, 2.5% hits; D3R cells, DiscoveRx beta-arrestin luminescence, antagonist mode; active compounds read low; max response, negative = inhibition, %; P35462; AID 652054; in the data active means max response below about -50%; inconclusive means no clear call, values can overlap the other calls; further: on the % scale 0 is the no-effect control and ±100 the full control effect
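Cells plated overnight at 1500 cells/well, then exposed to library compounds with dopamine controls for 90 minutes at 37 degrees C. DiscoveRx reagent added for 30–60 minutes at room temperature; luminescence read, quantitative HTS format.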
GLP-1R inv ag = acts as inverse agonist at human GLP-1 receptor; P43220; HEK293 GLP-1R CRE-luciferase, luminescence, 24 h; GLP-1R form is constitutively active; Potency, µM (titrated, usually from 38.3 µM), without a hit: top-dose activity change, negative = inhibition, most hits filed as inhibitors; 410,000 compounds, 1.6% hits; AID 624417; further: potency means the concentration at half of the fitted maximal effect; on the % scale 0 is the no-effect control and ±100 the full control effect; nearly all actives have a fitted effect of over 55% in size
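HEK293 cells stably co-expressing a cAMP-responsive luciferase reporter and constitutively active GLP-1R were seeded, incubated 12 h, then exposed to compounds for 24 h at 37 C. Luminescence was read 12 min after detection reagent; inverse agonists lower signal.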
GLP-1R agonist = activates the human GLP-1 receptor; P43220; HEK293 GLP-1R CRE-luciferase, luminescence, 4-6 h; cells express a hypersensitive GLP-1R form; Potency, µM (highest dose often 45.6 µM), inactives show at the highest dose activation, hits mostly activators; 380,000 compounds, 0.007% hits; further: potency means the concentration at half of the fitted maximal effect; % of control where 0% means no effect
ClpP mod = qHTS Assay for Activators of ClpP. purified B. subtilis ClpP, FRET peptide cleavage, 20 min. Potency, µM (top dose mostly 57.5 µM), without a hit: at the highest dose activity change, negative = active. 340,000 compounds, 1.9% hits. AID 651965, 2013; active means well fitted falling curve with a large enough effect; inconclusive means small, poorly fitted or top-dose-only effect; inactive means no such curve, though single readings can be large or run the other way; further: potency means the concentration at half of the fitted maximal effect; the source files actives as falling curves though it sought activators and does not explain the sign; nearly all actives have a fitted effect of over 65% in size
Target sequence (P80244 whole entry, looked up): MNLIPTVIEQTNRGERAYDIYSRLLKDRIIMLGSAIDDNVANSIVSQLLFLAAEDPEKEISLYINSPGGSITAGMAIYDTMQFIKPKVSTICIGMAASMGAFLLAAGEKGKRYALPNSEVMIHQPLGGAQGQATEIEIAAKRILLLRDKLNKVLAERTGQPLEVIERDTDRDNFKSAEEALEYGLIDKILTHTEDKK
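Purified B. subtilis ClpP, 10 microg/mL final in Tris/HCl pH8 with KCl, BSA, glycerol and Tween-20, cleaved an Abz/nitrotyrosine-quenched decapeptide. Fluorescence (ex 320, em 430) was read at 0 and 20 min at room temperature. Delta was normalized to 5.8 microM ADEP and DMSO/no-enzyme controls.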
Numbers without * were called inactive; ! = a repeat was not active. Sampled rows, rich in hits. Any-hit rate of the full collection: about 5.7%. Unless noted, the call rests on the fitted dose curve; in most records, active means well fitted curve in the direction sought with a large enough effect; inconclusive means small, poorly fitted or top-dose-only effect, or another doubt; inactive means no such curve, though single readings can be large; an effect the other way counts as inactive or inconclusive.

Results for CCCN1C[C@H](CSC)C[C@@H]2c3cccc4[nH]cc(c34)C[C@H]21 ?
DRD3 agonist: 84*; GLP1R cytotox: 3%; DRD3 antagonist: 27; GLP-1R inv ag: -6%; GLP-1R agonist: -5%; ClpP mod: -5%

Results for O=C(c1ccccc1)N1CCCC(c2nc3c(nnn3Cc3ccc(F)cc3F)c(=O)[nH]2)C1 (stereo unspecified) ?
DRD3 agonist: 7; GLP1R cytotox: -12%; GLP-1R inv ag: 13%; ClpP mod: -2%

Results for COc1ccc2[nH]c(=O)c(CN(CCO)C(=O)NCc3ccccc3)cc2c1 ?
DRD3 agonist: 20; GLP1R cytotox: 7%; DRD3 antagonist: -9; GLP-1R inv ag: 7%; GLP-1R agonist: 2%; ClpP mod: 25µM*

What do the screens show for `O=C(COC(=O)c1ccc(Cl)nc1)NCCNC(=O)COC(=O)c1ccc(Cl)nc1`?
DRD3 agonist: 1; GLP1R cytotox: -8%; DRD3 antagonist: -16; GLP-1R inv ag: 12%; GLP-1R agonist: -11%; ClpP mod: -1%

What do the screens show for `CCN(CC)Cc1csc(C(N)=O)c1`?
DRD3 agonist: 5; GLP1R cytotox: 13%; DRD3 antagonist: -53*; GLP-1R inv ag: -1%; GLP-1R agonist: -10%; ClpP mod: 2%

How did O=C(CC1CCCCC1)N1CCN(c2ccccn2)CC1 do in these assays?
DRD3 agonist: 1; GLP1R cytotox: 8%; DRD3 antagonist: 9; GLP-1R inv ag: -4%; GLP-1R agonist: 23%; ClpP mod: 32µM*

Results for O=c1[nH]c(=O)n([C@H]2C[C@H](O)[C@@H](CO)O2)cc1C(F)(F)F ?
DRD3 agonist: 90*!; GLP1R cytotox: -17%; DRD3 antagonist: 24; GLP-1R inv ag: inconclusive; GLP-1R agonist: -1%; ClpP mod: 2%

What do the screens show for `Cc1ccc(CNC(=O)c2cc3c(=O)n(C)c4ccccc4c3n2C)o1`?
DRD3 agonist: 1; GLP1R cytotox: -19%; DRD3 antagonist: 1; GLP-1R inv ag: -1%; GLP-1R agonist: 8%; ClpP mod: -15%

How did CN(C(=O)c1ccc(OC2CCN(CCc3ccccc3)CC2)cc1)C1CCOCC1 do in these assays?
DRD3 agonist: -21; GLP1R cytotox: -22%; DRD3 antagonist: -83*; GLP-1R inv ag: -11%; GLP-1R agonist: 10%; ClpP mod: -1%

What do the screens show for `CC12CC3(C)CC(C)(C1)CC(NC(=O)N1CCCC1)(C2)C3`?
DRD3 agonist: 4; GLP1R cytotox: -22%; DRD3 antagonist: 6; GLP-1R inv ag: 10µM*; GLP-1R agonist: -5%; ClpP mod: 1%

What do the screens show for `CCN(Cc1cc2cc(OC)ccc2[nH]c1=O)C(=O)Cc1ccc(OC)cc1`?
DRD3 agonist: -3; GLP1R cytotox: -2%; DRD3 antagonist: -28; GLP-1R inv ag: 10%; GLP-1R agonist: -1%; ClpP mod: 28µM*

Results for COc1cc(Br)c(C2CC(=O)Nc3cc(OC)c(OC)c(OC)c32)cc1OC (stereo unspecified) ?
DRD3 agonist: 4; GLP1R cytotox: 0%; GLP-1R inv ag: -26%; GLP-1R agonist: -3%; ClpP mod: -3%

Results for Cc1nn(C)c2c1c(C(F)(F)F)cc(=O)n2CC(=O)N1CCC(C)CC1 ?
DRD3 agonist: 8; GLP1R cytotox: -11%; GLP-1R inv ag: 13%; ClpP mod: 4%

How did COc1ccccc1C(C)NCC(=O)Nc1ccccc1C(F)(F)F (stereo unspecified) do in these assays?
DRD3 agonist: -8; GLP1R cytotox: -8%; DRD3 antagonist: -57*; GLP-1R inv ag: inconclusive; GLP-1R agonist: 21%; ClpP mod: 18µM*

What do the screens show for `CN1C(=O)[C@H]2[C@@H](c3ccc(C(F)(F)F)cc3)N[C@]3(CCCN(Cc4ccc(F)cc4)C3=O)[C@H]2C1=O`?
DRD3 agonist: -8; GLP1R cytotox: 2%; DRD3 antagonist: -15; GLP-1R inv ag: -24%; GLP-1R agonist: 4%; ClpP mod: 1%

How did CCC1=Nc2cc(C(=O)N3CCC(C)CC3)ccc2Sc2ccc(C)cc21 do in these assays?
DRD3 agonist: -17; GLP1R cytotox: -7%; GLP-1R inv ag: inconclusive; ClpP mod: 0%

What do the screens show for `Cc1cc(=O)n2[nH]c(-c3ccccc3)cc2n1`?
DRD3 agonist: 1; GLP1R cytotox: -13%; DRD3 antagonist: 13; GLP-1R inv ag: 52%; GLP-1R agonist: 1%; ClpP mod: inconclusive

Results for Cc1ccc(-n2ncc3c(SCc4cccc(C)c4)ncnc32)cc1 ?
DRD3 agonist: 2; GLP1R cytotox: -8%; DRD3 antagonist: 16; GLP-1R inv ag: 17%; GLP-1R agonist: 1%; ClpP mod: 28µM*

How did COc1ccccc1Cc1c(-c2cccc(Br)c2)nc2ccc(Cl)cn12 do in these assays?
DRD3 agonist: -10; GLP1R cytotox: -8%; DRD3 antagonist: -50*; GLP-1R inv ag: inconclusive; GLP-1R agonist: 10%; ClpP mod: inconclusive

How did COc1cc(NC(=O)CN2CCN(c3ccccc3F)CC2)c(C)cc1[N+](=O)[O-] do in these assays?
DRD3 agonist: 0; GLP1R cytotox: 1%; DRD3 antagonist: 1; GLP-1R inv ag: 14%; GLP-1R agonist: 2%; ClpP mod: 0%

How did CCCN1C2CCCC1CC(NC(=S)Nc1ccc(OC)cc1)C2 (stereo unspecified) do in these assays?
DRD3 agonist: -3; GLP1R cytotox: 2%; DRD3 antagonist: 8; GLP-1R inv ag: -28%; GLP-1R agonist: 0%; ClpP mod: 1%

What do the screens show for `CCC(O)c1ccccc1` (stereo unspecified)?
DRD3 agonist: 11; GLP-1R agonist: 3%

Results for Cc1ccc[n+](C(C)C(=O)Nc2ccc([N+](=O)[O-])cc2C)c1 (stereo unspecified) ?
DRD3 agonist: -14; GLP1R cytotox: 2%; DRD3 antagonist: 1; GLP-1R inv ag: -12%; GLP-1R agonist: 0%

How did COc1ccc(N2CCN(C(=O)COC(=O)c3oc4ccc(OC)cc4c3C)CC2)cc1 do in these assays?
DRD3 agonist: 16; GLP1R cytotox: 13%; DRD3 antagonist: 12; GLP-1R inv ag: -18%; GLP-1R agonist: -12%; ClpP mod: 25µM*

Screening results as filed in PubChem.
